Drawing on the supplement of paper PMC9446081, this text covers relative enzymatic activity for 40 molecules.

± gives the standard deviation of the averaged measurements.

The target of this assay is MurC (UniProt C4ZRI6). Briefly: relative enzymatic activity vs untreated control (fraction); higher = less inhibition. The following applies: 100 µM; incubation time: 2 h at 37 C. The method, then: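 In vitro enzymatic inhibition assays (ProFoldin kits) for 12 purified essential E. coli enzymes or complexes, each treated with 218 active antibacterial compounds at 100 µM for 2 h at 37°C. Read-outs were fluorescence or absorbance (phosphate detection, dye binding), converted to activity via standard curves and expressed relative to untreated DMSO controls.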
Chain of MurC (C4ZRI6 whole entry, looked up): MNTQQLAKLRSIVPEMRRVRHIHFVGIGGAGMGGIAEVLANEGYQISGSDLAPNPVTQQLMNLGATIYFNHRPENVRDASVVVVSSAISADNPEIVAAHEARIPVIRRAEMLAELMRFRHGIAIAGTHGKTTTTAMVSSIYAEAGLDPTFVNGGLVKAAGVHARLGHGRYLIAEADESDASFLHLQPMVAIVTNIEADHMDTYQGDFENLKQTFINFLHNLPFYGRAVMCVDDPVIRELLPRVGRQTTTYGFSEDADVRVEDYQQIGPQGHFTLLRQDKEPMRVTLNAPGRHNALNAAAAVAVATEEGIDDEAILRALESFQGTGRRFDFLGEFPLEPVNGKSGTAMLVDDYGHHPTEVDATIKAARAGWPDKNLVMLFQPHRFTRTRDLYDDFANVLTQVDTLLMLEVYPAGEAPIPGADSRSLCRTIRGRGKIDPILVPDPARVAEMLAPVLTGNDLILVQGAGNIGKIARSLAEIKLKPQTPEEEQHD
Consider `O=c1[nH]cc(F)c(=O)[nH]1`, for which the relative enzymatic activity stood at 0.97 ± 0.074.

Regarding `CC(N)O.Cc1cc(CC(C)CC(C)(C)C)n(O)c(=O)c1` (stereo not given), the relative enzymatic activity turned out to be 1.11 ± 0.024.

For the molecule `Nc1nc(C(=CCC(=O)O)C(=O)NC2C(=O)N3C(C(=O)O)=CCSC23)cs1` (stereo not given), the relative enzymatic activity amounted to 0.885 ± 0.2.

The molecule `Cc1nnc(SCC2=C(C(=O)O)N3C(=O)[C@@H](NC(=O)Cn4cnnn4)[C@H]3SC2)s1` registered a relative enzymatic activity of 0.988 ± 0.078.

`O=C(Cn1cnnn1)NC1C(=O)N2C(C(=O)O)=C(CSc3nncs3)CSC12` (stereo not given) had a relative enzymatic activity of 1.06 ± 0.098.

The molecule `NC[C@H]1O[C@H](O[C@H]2[C@H](O)[C@@H](O[C@H]3O[C@H](CO)[C@@H](O)[C@H](N)[C@H]3O)[C@H](N)C[C@@H]2N)[C@H](N)[C@@H](O)[C@@H]1O` had a relative enzymatic activity of 0.9682 ± 0.0015.

The molecule `Cc1cn([C@H]2C[C@H](N=[N+]=[N-])[C@@H](CO)O2)c(=O)[nH]c1=O` gave a relative enzymatic activity of 1.08 ± 0.11.

Regarding `NCCONC(=O)[C@@H]1CC[C@@H]2CN1C(=O)N2OS(=O)(=O)O`, the relative enzymatic activity is 0.944 ± 0.034.

The molecule `COc1c(N2CCNC(C)C2)c(F)cc2c(=O)c(C(=O)O)cn(C3CC3)c12` (stereo not given) came in with a relative enzymatic activity of 1 ± 0.027.

In turn, `NC(=O)[C@@H]1C(=O)C[C@@H]2C[C@@H]3Cc4cccc(O)c4C(=O)[C@@H]3C(=O)[C@]2(O)C1=O` came in with a relative enzymatic activity of 1.17 ± 0.092.

In turn, `CO/N=C1\CN(c2nc3c(cc2F)c(=O)c(C(=O)O)cn3C2CC2)C[C@@H]1CN` had a relative enzymatic activity of 0.717 ± 0.047.

The molecule `Cc1cn(C2CC(N=[N+]=[N-])C(CO)O2)c(=O)[nH]c1=O` (stereo not given) registered a relative enzymatic activity of 1.01 ± 0.068.

Molecule `CON=C1CN(c2nc3c(cc2F)c(=O)c(C(=O)O)cn3C2CC2)CC1CN.CS(=O)(=O)O` (stereo not given) gave a relative enzymatic activity of 0.669 ± 0.18.

Consider `CO[C@@H]1[C@@H](OC(=O)c2ccc(C)[nH]2)[C@@H](O)[C@@H](Oc2ccc3c(c2C)OC(=O)[C@H](NC(=O)c2[nH]cc(CC(=O)Nc4cc5ccc(O[C@@H]6OC(C)(C)[C@H](OC)[C@@H](OC(=O)c7ccc(C)[nH]7)[C@H]6O)c(C)c5oc4=O)c2C)C3)CC1(C)C`, for which the relative enzymatic activity is 2.26 ± 0.28.

Molecule `CCCN1C[C@H](C)[C@@H](O)[C@](C)(O)[C@@H](CC)OC(=O)[C@H](C)[C@@H](O[C@H]2C[C@@](C)(OC)[C@@H](O)[C@H](C)O2)[C@H](C)[C@@H](O[C@@H]2O[C@H](C)C[C@H](N(C)C)[C@H]2O)[C@](C)(O)C[C@H]1C` showed a relative enzymatic activity of 1.02 ± 0.024.

Regarding `CN(C)c1ccc(O)c2c1C[C@H]1C[C@H]3[C@H](N(C)C)C(=O)[C@@H](C(N)=O)C(=O)[C@@]3(O)C(=O)[C@H]1C2=O`, the relative enzymatic activity is 1.11 ± 0.018.

In turn, `CC(C)CCCC(=O)N[C@@H](CCNCS(=O)(=O)O)C(=O)N[C@H](C(=O)N[C@@H](CCNCS(=O)(=O)O)C(=O)N[C@H]1CCNC(=O)[C@H]([C@@H](C)O)NC(=O)[C@H](CCNCS(=O)(=O)O)NC(=O)[C@H](CCNCS(=O)(=O)O)NC(=O)[C@H](CC(C)C)NC(=O)[C@H](CC(C)C)NC(=O)[C@H](CCNCS(=O)(=O)O)NC1=O)[C@@H](C)O` returned a relative enzymatic activity of 1.16 ± 0.21.

On to `O=C(O)c1c(O)c2c([nH]c1=O)CCCC2`, for which the relative enzymatic activity turned out to be 0.602 ± 0.36.

The molecule `NCC[C@H](O)C(=O)N[C@@H]1C[C@H](N)[C@@H](O[C@H]2O[C@H](CN)[C@@H](O)[C@H](O)[C@H]2O)[C@H](O)[C@H]1O[C@H]1O[C@H](CO)[C@@H](O)[C@H](N)[C@H]1O` came in with a relative enzymatic activity of 1.05 ± 0.11.

In turn, `CO/N=C(\C(=O)N[C@@H]1C(=O)N2C(C(=O)O)=C(CSc3nnnn3C)CS[C@H]12)c1csc(N)n1` displayed a relative enzymatic activity of 1.05 ± 0.082.

For `Cc1oc(=O)oc1CN1CCN(c2cc3c(cc2F)c(=O)c(C(=O)O)c2n3C(C)S2)CC1` (stereo not given), the relative enzymatic activity was 0.821 ± 0.066.

`CC1COc2c(N3CCN(C)CC3)c(F)cc3c(=O)c(C(=O)O)cn1c23` (stereo not given) yielded a relative enzymatic activity of 0.983 ± 0.042.

`CCC1OC(=O)C(C)C(=O)C(C)C(OC2OC(C)CC(N(C)C)C2O)C(C)(OC)CC(C)C(=O)C(C)C2N(CCCCn3cnc(-c4cccnc4)c3)C(=O)OC12C` (stereo not given) registered a relative enzymatic activity of 0.741 ± 0.33.

In turn, `CC1CCc2c(N3CCC(O)CC3)c(F)cc3c(=O)c(C(=O)O)cn1c23` (stereo not given) came in with a relative enzymatic activity of 0.92 ± 0.079.

In turn, `CON=C(C(=O)NC1C(=O)N2C(C(=O)[O-])=C(COC(C)=O)CSC12)c1csc(N)n1.[Na+]` (stereo not given) came in with a relative enzymatic activity of 0.961 ± 0.082.

As to `Nc1c2ccccc2nc2ccccc12`, the relative enzymatic activity turned out to be 0.998 ± 0.044.

With `N[C@H]1CCN(c2nc3c(cc2F)c(=O)c(C(=O)O)cn3-c2ccc(F)cc2F)C1`, the relative enzymatic activity was 0.934 ± 0.034.

`CON=C(C(=O)N[C@@H]1C(=O)N2C(C(=O)OCOC(=O)C(C)(C)C)=C(C=Cc3scnc3C)CS[C@H]12)c1csc(N)n1` came in with a relative enzymatic activity of 0.769 ± 0.15.

Molecule `O=c1[nH]c(=O)n(C2CC(O)C(CO)O2)cc1F` (stereo not given) gave a relative enzymatic activity of 0.948 ± 0.082.

As for `COC1(NC(=O)C(C(=O)[O-])c2ccc(O)cc2)C(=O)N2C(C(=O)[O-])=C(CSc3nnnn3C)COC21.[Na+].[Na+]` (stereo not given), the relative enzymatic activity was 1.03 ± 0.046.

`COC1C=COC2(C)Oc3c(C)c(O)c4c(O)c(c(C=NN5CCN(C6CCCC6)CC5)c(O)c4c3C2=O)NC(=O)C(C)=CC=CC(C)C(O)C(C)C(O)C(C)C(OC(C)=O)C1C` (stereo not given) showed a relative enzymatic activity of 0.182 ± 0.016.

`N[C@@H](C(=O)N[C@@H]1C(=O)N2C(C(=O)O)=C(Cl)CS[C@H]12)c1ccccc1` gave a relative enzymatic activity of 0.902 ± 0.062.

`CCC=C(C(=O)NC1C(=O)N2C(C(=O)OCOC(=O)C(C)(C)C)=C(COC(N)=O)CSC12)c1csc(N)n1.Cl` (stereo not given) gave a relative enzymatic activity of 0.843 ± 0.14.

The molecule `CN(C)C1C(O)=C(C(N)=O)C(=O)C2(O)C(O)=C3C(=O)c4c(O)ccc(Cl)c4C(O)C3CC12.Cl` (stereo not given) had a relative enzymatic activity of 1.021 ± 0.0019.

`CC(C)(O/N=C(\C(=O)N[C@@H]1C(=O)N2C(C(=O)O)=C(C[N+]3(CCNC(=O)c4ccc(O)c(O)c4Cl)CCCC3)CS[C@H]12)c1csc(N)n1)C(=O)O` returned a relative enzymatic activity of 0.83 ± 0.29.

With `CN(C)C1C(O)=C(C(N)=O)C(=O)C2(O)C(O)=C3C(=O)c4c(O)cccc4C(C)(O)C3CC12.Cl` (stereo not given), the relative enzymatic activity is 1.05 ± 0.039.

Molecule `CN1CCN(c2c(F)cc3c(=O)c(C(=O)O)cn4c3c2SCC4)CC1` showed a relative enzymatic activity of 0.895 ± 0.076.

`CCCCCCCCCCCCC[N+](C)(C)Cc1ccccc1.O.[Cl-]` showed a relative enzymatic activity of 0.556 ± 0.086.

Take `CN[C@H]1CN(c2ccc3c(=O)c(C(=O)O)cn(-c4nccs4)c3n2)C[C@@H]1OC`: the relative enzymatic activity came to 1.035 ± 0.0069.

The molecule `CO/N=C(\C(=O)N[C@@H]1C(=O)N2C(C(=O)O)=C(C)CS[C@H]12)c1csc(N)n1` had a relative enzymatic activity of 0.884 ± 0.037.
